# Unmarked numbers belong to inactive results. Records with an inconclusive call do not appear. Where a call stands in place of a potency, no number is given. Active and inactive are the calls of the source. Unless noted, calls follow the shape of the dose curve; as a rule, active = well fitted curve in the direction sought with a large enough effect in the repeat runs; inconclusive = weak or mixed curves; inactive = no such curve, though single readings can be large; an effect the other way counts as inactive or inconclusive.
# What was measured:
# [1] = qHTS assay for small molecules that induce genotoxicity in human embryonic kidney cells expressing luciferase-tagged ATAD5 (AID 651632); also: nearly all actives have a fitted effect of over 15% in size
# Procedure, shortened: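 HEK293T cells carrying a luciferase reporter tagged to ATAD5 were exposed to compound or DMSO vehicle for 16 hr at 37C, 5% CO2. Amplite was added, and after 30 min at room temperature luciferase activity was read as a marker of ATAD5 induction.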
# [2] = qHTS assay for small molecules that induce genotoxicity in human embryonic kidney cells expressing luciferase-tagged ATAD5 - cell viability (AID 651634; calls by dose curve; also: nearly all actives have a fitted effect of over 25% in size)
# Procedure, shortened: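 HEK293T cells expressing luciferase-tagged ATAD5 were exposed to compound or DMSO for 15.5 hr at 37C, 5% CO2. Viability was then read as live-cell protease activity by CellTiter-Fluor fluorescence after 30 min at 37C.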
# [3] = qHTS assay for small molecule disruptors of the mitochondrial membrane potential - cell viability (AID 720634; calls by dose curve;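 also: human HepG2 liver cancer cells; series mostly up to about 83 µM; nearly all actives have a fitted effect of over 20% in size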)
# Procedure, shortened: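 HepG2 cells seeded overnight at 37 C, then exposed to compound or DMSO for 1 hr at 37 C, 5% CO2. m-MPI dye added, then CellTiter-Glo for 30 min at room temperature; viability read as ATP luminescence.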
# [4] = qHTS assay to test for compound auto fluorescence at 590 nm (red) in HepG2 cells (AID 720674)
# Procedure, shortened: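 Intrinsic compound fluorescence in the red window (Ex/Em 540/590 nm) is measured in attached HepG2 cells exposed for 1 hr, DMSO vehicle as baseline, benchmarked to Rose Bengal sodium.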
# [5] = qHTS assay to test for compound auto fluorescence at 535 nm (green) in HepG2 cells (AID 720675)
# [6] = qHTS assay to test for compound auto fluorescence at 460 nm (blue) in HEK293 cells (AID 720678)
# Procedure, shortened: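 Cells were seeded and left to adhere for 4-5 hr at 37C. Compounds were then pin-transferred. After an overnight incubation at 37C under 5% CO2, intrinsic fluorescence at 405/460 nm was measured and referenced to triamterene.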
# [7] = qHTS assay to test for compound auto fluorescence at 590 nm (red) in HEK293 cells (AID 720679)
# Procedure, shortened: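 Each well held 2,000 HEK293 cells in medium containing 10% dialyzed FBS. Following 4-5 hr attachment at 37C, 23 nL test compound or DMSO was added; plates sat overnight, and red fluorescence (540/590nm) was recorded.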
# [8] = qHTS assay to test for compound auto fluorescence at 535 nm (green) in HEK293 cells (AID 720680)
# [9] = qHTS assay to test for compound auto fluorescence at 535 nm (green) in HEK293 cell free culture (AID 720682)
# Procedure, shortened: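 No cells present: wells hold DMEM supplemented with 10% FBS, into which compound or vehicle is pinned. Green emission is then recorded (485 nm excitation, 535 nm emission) and scaled to fluorescein.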
# [10] = qHTS assay to test for compound auto fluorescence at 590 nm (red) in HEK293 cell free culture (AID 720683)
# Procedure, shortened: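 Tox21 10K library compounds were pinned into cell-free DMEM with 10% FBS and fluorescence was read at excitation 540 nm. Activity is expressed as Rose Bengal sodium equivalency.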
# [11] = qHTS assay to test for compound auto fluorescence at 460 nm (blue) in HepG2 cell free culture (AID 720685)
# Procedure, shortened: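 Compound (23 nL) or DMSO pinned into cell-free MEM with 10% FBS; blue fluorescence read at 405/460 nm excitation/emission, expressed as auto-fluorescence equivalency to triamterene.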
# [12] = qHTS assay to test for compound auto fluorescence at 535 nm (green) in HepG2 cell free culture (AID 720686)
# [13] = qHTS assay to test for compound auto fluorescence at 460 nm (blue) in HepG2 cells (AID 720687)
# Procedure, shortened: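 Cells (2,000/well in MEM with 10% FBS) attached overnight at 37 C, then were exposed to compound or DMSO for 1 hr at 37 C, 5% CO2. Fluorescence read at Ex/Em 405/460 nm, expressed as triamterene-equivalent signal.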
# [14] = biological target: Glucocorticoid receptor (Homo sapiens) (UniProt P04150); assay: qHTS assay to identify small molecule agonists of the glucocorticoid receptor (GR) signaling pathway (AID 720691; active = well fitted activation curve with a large enough effect in the signal ratio in the repeat runs, not every such curve was filed as active; the % refers to the signal ratio)
# Glucocorticoid receptor (Homo sapiens), sequence (P04150 whole entry, looked up): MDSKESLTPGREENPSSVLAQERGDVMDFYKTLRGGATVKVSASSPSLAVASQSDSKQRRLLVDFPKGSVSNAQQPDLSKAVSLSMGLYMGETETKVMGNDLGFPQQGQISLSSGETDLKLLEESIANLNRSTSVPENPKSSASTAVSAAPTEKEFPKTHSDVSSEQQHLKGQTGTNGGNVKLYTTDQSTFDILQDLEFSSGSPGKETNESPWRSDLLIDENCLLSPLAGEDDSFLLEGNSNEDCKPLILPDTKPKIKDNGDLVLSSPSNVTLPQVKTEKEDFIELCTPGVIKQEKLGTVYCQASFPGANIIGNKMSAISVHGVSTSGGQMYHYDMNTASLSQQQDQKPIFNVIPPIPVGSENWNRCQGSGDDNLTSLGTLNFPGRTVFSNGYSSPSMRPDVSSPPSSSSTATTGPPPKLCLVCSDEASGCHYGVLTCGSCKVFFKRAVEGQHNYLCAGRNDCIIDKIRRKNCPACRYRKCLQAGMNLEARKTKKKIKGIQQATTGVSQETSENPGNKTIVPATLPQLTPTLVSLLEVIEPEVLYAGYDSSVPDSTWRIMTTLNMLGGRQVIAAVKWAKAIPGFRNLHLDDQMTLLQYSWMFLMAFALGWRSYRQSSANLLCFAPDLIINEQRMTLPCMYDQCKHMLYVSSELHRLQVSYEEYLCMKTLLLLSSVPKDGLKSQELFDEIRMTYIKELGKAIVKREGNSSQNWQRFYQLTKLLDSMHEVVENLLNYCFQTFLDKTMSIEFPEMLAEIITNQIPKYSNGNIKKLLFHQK
# Procedure, shortened: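 GR-bla HeLa cells (beta-lactamase reporter under glucocorticoid response element) were plated 4 h at 37 C/5% CO2, given compounds in DMSO, and incubated 18 h at 37 C. LiveBLAzer B/G FRET substrate was added for 2 h at room temperature, then fluorescence intensity read.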
# [15] = biological target: Glucocorticoid receptor (Homo sapiens) (UniProt P04150); assay: qHTS assay to identify small molecule antagonists of the glucocorticoid receptor (GR) signaling pathway (AID 720692; active = well fitted inhibition curve with a large enough effect in the signal ratio in the repeat runs, not every such curve was filed as active; the % refers to the signal ratio)
# Procedure, shortened: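 GR-bla HeLa cells (beta-lactamase reporter under glucocorticoid response element) were pre-plated 4 h at 37 C, treated with compounds plus 5 nM dexamethasone (final) for 18 h, then read by LiveBLAzer B/G FRET fluorescence after 2 h.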
# [16] = qHTS assay to identify small molecule antagonists of the glucocorticoid receptor (GR) signaling pathway - cell viability counter screen (AID 720693); also: nearly all actives have a fitted effect of over 55% in size
# [17] = qHTS assay for identifying genotoxic compounds that show differential cytotoxicity against isogenic chicken DT40 cell lines with known DNA damage response pathways - wild type cell line (AID 743012); also: potency is read from the fitted curve at half-maximal effect; nearly all actives have a fitted effect of over 60% in size
# Procedure, shortened: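 Parental DNA repair-proficient DT40 cells, 300 per well, were pre-incubated ~0.5 h at 37 C/5% CO2, pin-dosed with compounds in DMSO, then incubated 40 h. Viability was read as CellTiter-Glo luminescence after 30 min at room temperature.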
# [18] = qHTS assay for identifying genotoxic compounds that show differential cytotoxicity against isogenic chicken DT40 cell lines with known DNA damage response pathways - Rev3 mutant cell line (AID 743014); also: potency is read from the fitted curve at half-maximal effect; nearly all actives have a fitted effect of over 55% in size
# [19] = qHTS assay for identifying genotoxic compounds that show differential cytotoxicity against isogenic chicken DT40 cell lines with known DNA damage response pathways - Rad54/Ku70 mutant cell line (AID 743015); also: potency is read from the fitted curve at half-maximal effect; nearly all actives have a fitted effect of over 60% in size
# [20] = biological target: Androgen receptor (Homo sapiens) (UniProt P10275); assay: qHTS assay to identify small molecule antagonists of the androgen receptor (AR) signaling pathway (AID 743035; active = well fitted inhibition curve with a large enough effect in the signal ratio in the repeat runs, not every such curve was filed as active; the % refers to the signal ratio)
# Androgen receptor (Homo sapiens), sequence (P10275 whole entry, looked up): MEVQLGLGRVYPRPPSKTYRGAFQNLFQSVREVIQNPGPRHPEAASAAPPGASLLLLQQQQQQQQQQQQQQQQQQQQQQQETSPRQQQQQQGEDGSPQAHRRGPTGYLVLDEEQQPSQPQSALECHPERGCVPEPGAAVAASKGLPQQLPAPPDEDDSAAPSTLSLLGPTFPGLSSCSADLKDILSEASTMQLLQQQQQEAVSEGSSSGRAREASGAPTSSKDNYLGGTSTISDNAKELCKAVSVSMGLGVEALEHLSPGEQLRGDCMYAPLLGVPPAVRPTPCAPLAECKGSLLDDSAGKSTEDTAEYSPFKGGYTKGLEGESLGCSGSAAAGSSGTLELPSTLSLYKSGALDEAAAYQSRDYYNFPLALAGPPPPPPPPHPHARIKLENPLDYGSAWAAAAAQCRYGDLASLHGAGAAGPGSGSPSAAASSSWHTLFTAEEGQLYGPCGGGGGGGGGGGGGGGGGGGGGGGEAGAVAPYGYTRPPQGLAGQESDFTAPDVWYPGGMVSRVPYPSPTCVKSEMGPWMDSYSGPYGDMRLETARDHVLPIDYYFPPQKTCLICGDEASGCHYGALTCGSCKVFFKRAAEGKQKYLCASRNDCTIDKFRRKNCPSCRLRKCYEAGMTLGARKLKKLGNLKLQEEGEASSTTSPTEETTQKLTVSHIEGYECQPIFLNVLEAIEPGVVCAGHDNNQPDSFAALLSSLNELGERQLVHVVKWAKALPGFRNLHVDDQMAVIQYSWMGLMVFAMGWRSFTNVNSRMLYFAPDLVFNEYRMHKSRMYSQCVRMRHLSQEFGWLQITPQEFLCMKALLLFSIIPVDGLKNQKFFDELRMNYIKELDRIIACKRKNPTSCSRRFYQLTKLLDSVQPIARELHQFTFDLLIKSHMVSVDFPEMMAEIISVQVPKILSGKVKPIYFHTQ
# Procedure, shortened: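 HEK293 cells stably carrying a UAS-driven beta-lactamase reporter (AR-UAS-bla GripTite) were plated for 4 h at 37C, then given compound and the agonist R1881 and incubated 16 h. Reporter activity was read by LiveBLAzer B/G FRET fluorescence after 2 h at room temperature.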
# [21] = biological target: Androgen receptor (Homo sapiens) (UniProt P10275); assay: qHTS assay to identify small molecule agonists of the androgen receptor (AR) signaling pathway using the MDA cell line (AID 743040; also: nearly all actives have a fitted effect of over 20% in size)
# Procedure, shortened: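 MDA-kb2 breast carcinoma cells stably carrying an MMTV-driven luciferase reporter (AR- and GR-responsive) were seeded and held 5 h at 37C, 0% CO2, then exposed to compounds in DMSO for 16 h. Luminescence was read 30 min after ONE-Glo addition.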
# [22] = qHTS assay to identify small molecule antagonists of the thyroid receptor (TR) signaling pathway - cell viability counter screen (AID 743064); also: potency is read from the fitted curve at half-maximal effect; nearly all actives have a fitted effect of over 50% in size
# Procedure, shortened: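 Rat GH3 pituitary tumor cells stably expressing two TR response elements driving luciferase were plated, rested 4 h, then dosed with library compounds and T3 (1 nM final). After 23.5 h at 37 °C, CellTiter-Fluor was added for 30 min and fluorescence recorded.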
# [23] = qHTS assay to identify small molecule antagonists of the thyroid receptor (TR) signaling pathway (AID 743065); also: potency is read from the fitted curve at half-maximal effect; nearly all actives have a fitted effect of over 55% in size
# Procedure, shortened: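 GH3.TRE-Luc rat pituitary cells carrying two TR response elements driving luciferase were plated for 4 h, given compound plus 1 nM T3 (final), and incubated 23.5 h at 37 C. ONE-Glo luminescence measured reporter inhibition; CellTiter-Fluor fluorescence tracked cytotoxicity.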
# [24] = qHTS assay to identify small molecule antagonists of the estrogen receptor alpha (ER-alpha) signaling pathway - cell viability counter screen (AID 743074; calls by dose curve;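 also: HEK293 cells carrying ER-alpha-UAS-bla reporter stimulated with 17beta-estradiol; nearly all actives have a fitted effect of over 45% in size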)
# [25] = qHTS assay to identify small molecule antagonists of the estrogen receptor alpha (ER-alpha) signaling pathway using the BG1 cell line - cell viability counter screen (AID 743081);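 also: compound given together with 17beta-estradiol as the ER stimulus; series mostly up to about 70 µM; nearly all actives have a fitted effect of over 45% in size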
# [26] = qHTS assay to identify aromatase inhibitors - cell viability counter screen (AID 743084);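 also: cells stimulated with testosterone during compound exposure; nearly all actives have a fitted effect of over 55% in size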
# [27] = qHTS assay to identify small molecule that activate the aryl hydrocarbon receptor (AhR) signaling pathway - cell viability counter screen (AID 743086);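 also: HepG2 liver cells carrying the AhR DRE luciferase reporter; series mostly up to about 70 µM; nearly all actives have a fitted effect of over 45% in size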
# Procedure, shortened: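 HepG2-AhR-luc (HG2L7.5c1) cells, 4000/well, were preincubated 5 h at 37C, exposed to compound in qHTS format for 24 hr at 37C, then given CellTiter-Fluor for 30 min; viability was read as fluorescence in the reporter wells.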
# [28] = biological target: Peroxisome proliferator-activated receptor gamma (Homo sapiens) (UniProt P37231); assay: qHTS assay to identify small molecule agonists of the peroxisome proliferator-activated receptor gamma (PPARg) signaling pathway (AID 743094; active = well fitted activation curve with a large enough effect in the signal ratio in the repeat runs, not every such curve was filed as active; the % refers to the signal ratio)
# Peroxisome proliferator-activated receptor gamma (Homo sapiens), sequence (P37231 whole entry, looked up): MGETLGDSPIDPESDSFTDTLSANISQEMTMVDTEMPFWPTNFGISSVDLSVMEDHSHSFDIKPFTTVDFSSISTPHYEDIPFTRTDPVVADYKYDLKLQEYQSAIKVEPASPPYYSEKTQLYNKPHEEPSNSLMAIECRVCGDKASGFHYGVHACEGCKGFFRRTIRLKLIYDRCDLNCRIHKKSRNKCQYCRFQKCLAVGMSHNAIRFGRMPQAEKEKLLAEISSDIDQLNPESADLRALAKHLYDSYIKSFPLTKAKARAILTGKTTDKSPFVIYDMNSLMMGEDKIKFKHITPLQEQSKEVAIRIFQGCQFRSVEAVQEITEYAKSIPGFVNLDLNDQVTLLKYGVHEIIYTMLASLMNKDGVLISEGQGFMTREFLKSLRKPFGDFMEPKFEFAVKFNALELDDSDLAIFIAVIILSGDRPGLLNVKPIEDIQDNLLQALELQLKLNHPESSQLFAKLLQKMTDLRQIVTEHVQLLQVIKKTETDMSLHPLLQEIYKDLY
# Procedure, shortened: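 GeneBLAzer PPARg UAS-bla HEK293H cells carrying a stably integrated beta-lactamase reporter were pre-incubated 5 h at 37C, then exposed to compounds in DMSO for 17 h at 37C; LiveBLAzer B/G FRET substrate was added for 1 h at room temperature and fluorescence read.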
# [29] = qHTS assay to identify small molecule antagonists of the estrogen related receptor (ERR) signaling pathway - cell viability counter screen (AID 1224818);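 also: series mostly up to about 46 µM; viability measured after 17.5 h of compound exposure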
# Procedure, shortened: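 ERR reporter cells plated 6 h at 37 C/5% CO2, then compounds in DMSO pin-transferred and incubated 17.5 h at 37 C. Viability read as CellTiter-Fluor fluorescence after 30 min at 37 C.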
# [30] = system: estrogen-related receptor alpha (ERRalpha) with PGC-1alpha coactivator, human; assay: qHTS assay to identify small molecule antagonists of the estrogen related receptor signaling pathway with the pleiotropic PPARgamma coactivator (PGC) (AID 1224821; calls by dose curve;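 also: series mostly up to about 46 µM; lower luminescence signal means antagonism of PGC/ERR signalling; nearly all actives have a fitted effect of over 50% in size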)
# Procedure, shortened: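 Quantitative HTS for antagonism: PGC/ERR cells received compounds after 6 h attachment and were incubated 18 h at 37 C, with luminescence (One-Glo) as the endpoint.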
# [31] = biological target: Nuclear receptor subfamily 1 group I member 2 (Homo sapiens) (UniProt O75469); assay: CYP3A4 induction through human pregnane X receptor (PXR) by small molecules, qHTS assay (AID 1346984); also: potency is read from the fitted curve at half-maximal effect; nearly all actives have a fitted effect of over 40% in size
# Procedure, shortened: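 DPX-2 cells (HepG2 co-transfected with PXR and CYP3A4 promoter-luciferase) treated with compounds 24 h at 37C; luciferin-IPA CYP3A4 substrate 3uM final added for 3 h, then One-Glo; luminescence read. qHTS format.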
# [32] = biological target: Nuclear receptor subfamily 1 group I member 2 (Homo sapiens) (UniProt O75469); assay: Human pregnane X receptor (PXR) activation by small molecules, qHTS assay (AID 1346985); also: nearly all actives have a fitted effect of over 40% in size
# Procedure, shortened: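 DPX-2 cells (HepG2 co-transfected with a PXR response element and a CYP3A4-promoter luciferase construct) were seeded at 2,000 per well, rested 5 hr at 37C, then exposed to DMSO-dissolved compounds for 24 hr. Activation was read as luciferase luminescence.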
smiles,measurement,setting,value
CN[C@@H]1C[C@@H](c2ccc(Cl)c(Cl)c2)c2ccccc21,Potency,[1],inactive
same,Potency,[2],inactive
same,Potency,[3],inactive
same,outcome,[4],inactive
same,Potency,[5],inactive
same,Potency,[6],inactive
same,outcome,[7],inactive
same,Potency,[8],inactive
same,Potency,[9],inactive
same,outcome,[10],inactive
same,Potency,[11],inactive
same,Potency,[12],inactive
same,Potency,[13],inactive
same,Potency,[14],inactive
same,Potency,[15],inactive
same,Potency,[16],inactive
same,Potency,[17],5.96 µM (active)
same,Potency,[18],11.9 µM (active)
same,Potency,[19],11.9 µM (active)
same,Potency,[20],inactive
same,Potency,[21],inactive
same,Potency,[22],11.9 µM (active)
same,Potency,[23],11.9 µM (active)
same,Potency,[24],inactive
same,Potency,[25],inactive
same,Potency,[26],inactive
same,Potency,[27],inactive
same,Potency,[28],inactive
same,Potency,[29],inactive
same,Potency,[30],inactive
same,Potency,[31],28.2 µM (active)
same,Potency,[32],inactive

# Reference: PubChem BioAssay (Tox21)
